The values that follow come from PubChem BioAssay (EPA / NIEHS).

SMILES strings stand for the structures. The source made the active and inactive calls. The calls were made as follows: active = hit-call score of the fitted dose curve at least 0.9, where 1 is the maximum; inactive = score below 0.9.

Experiment [1] can be described thus: APR_HepG2_P-H2AX_72hr: Apredica 72-hour HepG2 Assay for H2AX Phosphorylation (AID 2282916).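 Also: phospho-histone H2A.x immunostain intensity per cell marking DNA damage.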 To be noted: imaging, actives raise or lower the signal. Put shortly: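 HepG2; cpd 0.39–200 uM ×10 conc, duplicates; 0.5% DMSO; 72 hr. Fix 3.7% formaldehyde 30 min RT, 0.5% Triton X-100 10 min. Anti-phospho-H2A.x 1:200 + Hoechst 2 ug/mL, 60 min RT; ArrayScan imaging.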

Experiment [2] in a line: APR_HepG2_MitoMembPot_72hr: Apredica 72-hour HepG2 Assay for Mitochondrial Membrane Potential (AID 2282917). To be noted: imaging, actives raise or lower the signal. Put shortly: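 Membrane potential read by MitoTracker Red CMXRos (250 nM, 30 min, pre-fixation) fluorescence imaging of HepG2 after 72 hr exposure. Ten concentrations, 0.39–200 uM, duplicate wells, 0.5% DMSO; fitted in both directions against DMSO baseline.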

Experiment [3] is described as follows: APR_HepG2_MitoticArrest_72hr: Apredica 72-hour HepG2 Assay for Mitotic Arrest (AID 2282918). To be noted: high-content imaging, actives raise or lower the signal. In outline: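 HepG2 cells treated 72 h at 0.39–200 uM, 0.5% DMSO final; formaldehyde-fixed, stained with Hoechst 33342 and phospho-histone H3 antibody, imaged by high-content fluorescence; bidirectional fit versus DMSO.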

The nature of experiment [4]: APR_HepG2_MicrotubuleCSK_72hr: Apredica 72-hour HepG2 Assay for Microtubule CSK Stabilty (AID 2282919). To be noted: HepG2 microtubule cytoskeleton, high-content imaging, actives raise or lower the signal. Put shortly:
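Read-out is tubulin fluorescence intensity from high-content imaging of HepG2 cells, with nuclei identified by Hoechst 33342. Treatment lasts 72 h at 0.39–200 uM, and curves are fitted bidirectionally against the DMSO negative control.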

Experiment [5] is described as follows: APR_HepG2_P-H2AX_24hr: Apredica 24-hour HepG2 Assay for H2AX Phosphorylation (AID 2282920). To be noted: high-content imaging, actives raise or lower the signal. In outline:
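HepG2 cells dosed 24 h at 0.39–200 uM (10 points, duplicate, 0.5% DMSO final). Formaldehyde-fixed and permeabilized, then immunostained for phospho-H2A.x with Hoechst. Fluorescence quantified by high-content imaging, fitted bidirectionally versus DMSO.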

Experiment [6] is described as follows: APR_HepG2_StressKinase_72hr: Apredica 72-hour HepG2 Assay for Stress Kinase (AID 2282921). To be noted: HepG2 stress kinase (phospho-c-Jun) imaging, actives raise or lower the signal. In outline:
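Dose 0.39–200 uM (10 pts, duplicate), 0.5% DMSO; 72 h; fix 3.7% formaldehyde 30 min RT; Triton permeabilize; anti-phospho-c-Jun/Cy3 + Hoechst 60 min RT; image 20x; fit gain/loss vs DMSO.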

The nature of experiment [7]: APR_HepG2_StressKinase_24hr: Apredica 24-hour HepG2 Assay for Stress Kinase (AID 2282922). To be noted: HepG2 stress kinase (phospho-c-Jun) imaging, actives raise or lower the signal. In outline: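 HepG2, 24 hr dosing, 0.39–200 uM in duplicate, 0.5% DMSO; formaldehyde fix (3.7%), 0.5% Triton X-100; anti-phospho-c-Jun + Cy3 secondary, Hoechst counterstain; ArrayScan imaging; bidirectional curve fit vs DMSO baseline.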

Experiment [8] is described as follows: APR_HepG2_p53Act_72hr: Apredica 72-hour HepG2 Assay for p53 Activation (AID 2282923).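 Also: average cellular p53 protein immunofluorescence intensity in HepG2 cells.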 To be noted: high-content imaging, actives raise or lower the signal. Put shortly: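 10-pt conc. 0.39–200 uM, duplicate, 0.5% DMSO; 72 hr exposure; 3.7% formaldehyde fix, 0.5% Triton perm; sheep anti-p53/Cy5 + Hoechst; ArrayScan 20x, 6 images/well; gain/loss fit vs DMSO.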

The nature of experiment [9]: APR_HepG2_MitoMass_72hr: Apredica 72-hour HepG2 Assay for Mitochondrial Mass (AID 2282924).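 Also: MitoTracker Red CMXRos stain intensity per cell imaged as mitochondrial mass.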 To be noted: high-content imaging, actives raise or lower the signal. In outline:
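HepG2, 72 hr cmpd, 10 conc 0.39–200 uM in dup, DMSO 0.5% v/v. MitoTracker Red CMXRos 250 nM 30 min pre-fix; formaldehyde 3.7% fix 30 min RT. HCS imaging, gain/loss fit vs DMSO.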

The nature of experiment [10]: APR_HepG2_NuclearSize_72hr: Apredica 72-hour HepG2 Assay for Nuclear Size (AID 2282925). To be noted: high-content imaging, actives raise or lower the signal. In outline: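 HepG2; cpd 0.39–200 uM, 10 conc, duplicate; 72 h; DMSO 0.5% v/v; fix 3.7% formaldehyde 30 min RT; Triton permeabilization; Hoechst 2 ug/mL; HCS imaging 20x; nuclear diameter; gain/loss fit vs DMSO.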

Experiment [11] can be described thus: ATG_CRE_CIS: Attagene CIS-FACTORIAL HepG2 Assay for human cAMP Responsive Element (CRE) binding protein 3 (AID 2282926). To be noted: HepG2 CRE cis-reporter, Attagene multiplexed mRNA; actives raise or lower the signal. In outline:
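HepG2 cells transiently transfected with cis-element-driven multiple reporter transcription units; CRE reporter mRNA measured 24 h after dosing by RT-PCR, 6-FAM labelling, HpaI digestion and capillary electrophoresis. Bidirectional fit versus DMSO baseline.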

In experiment [12] the target is CCAAT/enhancer-binding protein beta (Homo sapiens) (UniProt P17676). The experiment can be described thus: ATG_C_EBP_CIS: Attagene CIS-FACTORIAL HepG2 Assay for human CCAAT/Enhancer Binding Protein (C/EBP) beta (AID 2282927). To be noted: HepG2 Attagene cis-factorial transcription factor reporter; actives raise or lower the signal. In outline:
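Endogenous C/EBPb-driven reporter transcripts measured in transfected human HepG2 cells at 24 h via RT-PCR and capillary electrophoresis of labelled fragments. Activity fitted in both directions relative to DMSO baseline.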

The nature of experiment [13]: ATG_CMV_CIS: Attagene CIS-FACTORIAL HepG2 Assay for human CMV (Internal Marker) (AID 2282928).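 Also: endpoint acts as a background internal control marker rather than a target.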 To be noted: HepG2 CMV promoter reporter, transcription factor profiling; actives raise or lower the signal. In outline: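 Endogenous transcription factor activity read in HepG2 via transfected cis-promoter reporter units. After 24 h dosing, reporter mRNA measured by RT-PCR/capillary electrophoresis; gain or loss of signal fit relative to DMSO.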

Experiment [14] in a line: ATG_DR4_LXR_CIS: Attagene CIS-FACTORIAL HepG2 Assay for human Liver X Receptor (LXR), DR4 submotif (AID 2282929). To be noted: HepG2 Attagene DR4 cis-reporter, mRNA transcription; actives raise or lower the signal. In outline:
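Fluorescence intensity of labelled reporter cDNA fragments, separated by capillary electrophoresis, gives the signal. HepG2 cells bearing cis-regulated reporter constructs were treated 24 h; activity fitted bidirectionally relative to DMSO negative control.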

Experiment [15] has as its target Aryl hydrocarbon receptor (Homo sapiens) (UniProt P35869). The experiment in a line: ATG_Ahr_CIS: Attagene CIS-FACTORIAL HepG2 Assay for human Aryl Hydrocarbon Receptor (Ahr) (AID 2282930). To be noted: HepG2 AhR cis-factorial reporter transcription; actives raise or lower the signal. Put shortly:
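Reporter mRNA levels, quantified by RT-PCR and fluorescent capillary electrophoresis, reflect endogenous AhR transcriptional activity in HepG2 cells carrying transfected cis-promoter reporter constructs. Readout at 24 h post-dose; gain or loss fitted against DMSO baseline.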

Experiment [16] is described as follows: ATG_AP_2_CIS: Attagene CIS-FACTORIAL HepG2 Assay for human Activator Protein 2 (AP-2) (AID 2282932). To be noted: HepG2 AP-2 cis-reporter, Attagene transcription factor profiling; actives raise or lower the signal. Put shortly: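 HepG2, transient MRTU transfection, cis-regulated reporters; 24 h compound exposure; RNA isolated, RT-PCR, 6-FAM labelling, HpaI digest, CE fluorescence. DMSO = negative control/baseline, bidirectional fit.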

The nature of experiment [17]: ATG_BRE_CIS: Attagene CIS-FACTORIAL HepG2 Assay for human Bone Morphogenetic Protein (BMP) Response Element (BRE) (AID 2282933). To be noted: HepG2 BMP response element reporter, Attagene transcription factor profiling; actives raise or lower the signal. In outline:
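After a 24 h chemical treatment, transiently transfected HepG2 cells were lysed for RNA; reporter transcripts were quantified by fluorescent RT-PCR and capillary electrophoresis, normalised to DMSO.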

Experiment [18] concerns the target Retinoic acid receptor alpha (Homo sapiens) (UniProt P10276). The experiment can be described thus: ATG_DR5_RAR_CIS: Attagene CIS-FACTORIAL HepG2 Assay for human Retinoic Acid Receptor Alpha (RARE), DR5 submotif (AID 2282934).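 As to AC50: reporter responds to endogenous RAR alpha beta and gamma in HepG2 not RARA alone.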 To be noted: HepG2 Attagene cis-factorial RARE DR5 reporter, mRNA; actives raise or lower the signal. In outline:
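Reporter transcripts from a DR5-regulated unit, measured via RT-PCR plus capillary electrophoresis, reflect endogenous RAR activity in transiently transfected human HepG2 liver cells. Exposure lasted 24 h; gain or loss of signal scored against DMSO.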

Experiment [19] in a line: ATG_AP_1_CIS: Attagene CIS-FACTORIAL HepG2 Assay for human Activator Protein 1 (AP-1) (AID 2282931). To be noted: HepG2 Attagene cis-factorial AP-1 reporter mRNA; actives raise or lower the signal. Put shortly:
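Multiplexed HepG2 reporter assay, 24 h dosing. mRNA induction detected by RT-PCR plus capillary electrophoresis. Activity fitted in both directions against DMSO.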

Chain of CCAAT/enhancer-binding protein beta (Homo sapiens) (P17676 whole entry, looked up, the tested form may be a part): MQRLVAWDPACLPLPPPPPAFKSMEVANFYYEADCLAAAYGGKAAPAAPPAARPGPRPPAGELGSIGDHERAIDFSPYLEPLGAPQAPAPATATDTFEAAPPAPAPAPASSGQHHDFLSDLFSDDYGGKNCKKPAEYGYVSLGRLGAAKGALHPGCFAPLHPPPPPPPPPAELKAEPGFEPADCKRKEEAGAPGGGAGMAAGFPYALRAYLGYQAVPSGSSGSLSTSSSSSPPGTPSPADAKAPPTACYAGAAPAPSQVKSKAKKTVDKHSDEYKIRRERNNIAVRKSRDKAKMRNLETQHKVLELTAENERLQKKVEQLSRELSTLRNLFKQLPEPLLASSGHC
Chain of Aryl hydrocarbon receptor (Homo sapiens) (P35869 whole entry, looked up): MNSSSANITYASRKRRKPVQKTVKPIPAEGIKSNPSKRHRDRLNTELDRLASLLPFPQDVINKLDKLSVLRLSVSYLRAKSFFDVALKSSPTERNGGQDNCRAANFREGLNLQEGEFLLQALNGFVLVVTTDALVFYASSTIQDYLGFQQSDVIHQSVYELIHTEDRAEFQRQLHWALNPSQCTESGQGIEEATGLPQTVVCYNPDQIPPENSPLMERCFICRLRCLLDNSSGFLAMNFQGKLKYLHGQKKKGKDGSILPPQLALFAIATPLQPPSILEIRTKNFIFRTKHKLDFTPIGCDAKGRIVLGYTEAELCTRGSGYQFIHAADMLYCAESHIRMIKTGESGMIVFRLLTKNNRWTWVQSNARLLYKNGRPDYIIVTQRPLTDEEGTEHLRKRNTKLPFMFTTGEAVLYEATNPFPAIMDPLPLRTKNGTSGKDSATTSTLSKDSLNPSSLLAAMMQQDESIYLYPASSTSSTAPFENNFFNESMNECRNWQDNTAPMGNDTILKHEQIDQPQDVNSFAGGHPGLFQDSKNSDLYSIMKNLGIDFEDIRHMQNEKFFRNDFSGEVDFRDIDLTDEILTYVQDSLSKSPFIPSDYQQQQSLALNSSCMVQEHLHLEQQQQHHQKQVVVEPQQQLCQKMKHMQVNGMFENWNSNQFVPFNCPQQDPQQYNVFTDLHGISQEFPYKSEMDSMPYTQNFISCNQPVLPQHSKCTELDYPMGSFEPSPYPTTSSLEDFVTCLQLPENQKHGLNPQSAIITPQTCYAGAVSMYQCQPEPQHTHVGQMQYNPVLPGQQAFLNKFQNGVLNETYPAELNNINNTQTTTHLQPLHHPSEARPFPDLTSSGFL
Chain of Retinoic acid receptor alpha (Homo sapiens) (P10276 whole entry, looked up): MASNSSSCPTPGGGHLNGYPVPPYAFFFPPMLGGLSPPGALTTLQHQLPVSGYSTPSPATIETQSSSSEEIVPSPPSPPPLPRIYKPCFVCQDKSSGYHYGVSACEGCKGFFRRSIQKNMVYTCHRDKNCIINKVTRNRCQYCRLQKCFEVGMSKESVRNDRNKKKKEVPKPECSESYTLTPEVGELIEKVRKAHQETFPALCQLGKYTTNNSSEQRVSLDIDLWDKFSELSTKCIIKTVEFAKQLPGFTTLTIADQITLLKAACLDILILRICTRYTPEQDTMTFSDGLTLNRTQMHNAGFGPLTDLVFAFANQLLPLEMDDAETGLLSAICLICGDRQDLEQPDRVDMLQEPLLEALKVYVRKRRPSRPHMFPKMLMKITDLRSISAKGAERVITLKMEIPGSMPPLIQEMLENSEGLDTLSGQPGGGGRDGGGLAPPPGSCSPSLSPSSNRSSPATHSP

Turning to `O=S1OCC2C(CO1)C1(Cl)C(Cl)=C(Cl)C2(Cl)C1(Cl)Cl` (centres undefined), the compound was called inactive in experiment [1], in [2], in experiment [3], in experiment [5], in [6] and in experiment [7]. Further, the compound was called inactive in experiment [8], in experiment [9], in experiment [10], in experiment [11], in [12] and in experiment [13]. The result in [14], in [15], in experiment [16], in experiment [17] and in experiment [18] was inactive. Besides, the AC50 in experiment [4] was 117 µM (active).
As to `CCC(C)(NC(=O)c1cc(Cl)c(C)c(Cl)c1)C(=O)CCl` (centres undefined), the outcome in [1], in experiment [2], in experiment [3], in experiment [4], in [5] and in [6] was inactive. Besides, the outcome in experiment [7], in [8], in experiment [9], in experiment [10], in experiment [11] and in experiment [12] was inactive. For the same compound, the result in [13], in experiment [14], in experiment [15], in experiment [19], in [16] and in experiment [17] was inactive. The compound was called inactive in experiment [18].
Take `O=C(O)COc1ccc(Cl)cc1Cl`: the call in [1], in experiment [2], in [3], in [4], in experiment [5] and in experiment [6] was inactive. In addition, the call in experiment [7], in experiment [8], in experiment [9], in experiment [10], in experiment [11] and in [12] was inactive. The result in experiment [13], in experiment [14], in [16] and in experiment [17] was inactive.
In the case of `CC1(C)C(C=C(Cl)Cl)C1C(=O)OC(C#N)c1ccc(F)c(Oc2ccccc2)c1` (centres undefined), the compound was called inactive in experiment [1], in [2], in experiment [3], in [4], in [5] and in [6]. Besides, the call in experiment [7], in experiment [8], in experiment [9], in experiment [10], in experiment [11] and in experiment [12] was inactive. The compound was classed as inactive in experiment [13], in experiment [15], in experiment [16] and in experiment [17]. Also, the AC50 in experiment [14] is 14.4 µM (active); in experiment [18] it was 2.57 µM (active).
On to `CCOc1nc(NC)nc(NC(=O)NS(=O)(=O)c2ccccc2C(=O)OC)n1`, for which the compound was called inactive in experiment [1], in [2], in [3], in experiment [4], in experiment [5] and in experiment [6]. For the same compound, the result in experiment [7], in [8], in [9], in [10], in [11] and in [12] was inactive. Also, the call in experiment [13], in experiment [14], in experiment [15], in [16], in [17] and in experiment [18] was inactive.
For the compound `CNC(=O)/C=C(\C)OP(=O)(OC)OC`, the call in [1], in experiment [2], in experiment [3], in experiment [4], in [5] and in [6] was inactive. The compound was classed as inactive in [7], in experiment [9], in experiment [10], in experiment [11], in experiment [12] and in [13]. The result in experiment [14], in experiment [15], in experiment [16] and in experiment [17] was inactive.
Take `[2H]C1([2H])[n+]2ccccc2-c2cccc[n+]2C1([2H])[2H]`: the compound was called inactive in experiment [1], in experiment [2], in experiment [5], in [6], in [7] and in [8]. The result in [9], in experiment [10], in experiment [11], in experiment [12], in experiment [15] and in experiment [16] was inactive. For the same compound, the call in experiment [17] and in [18] was inactive. In addition, the AC50 in experiment [3] was 94.5 µM (active); in [4] it was 143 µM (active); in [13], 13.5 µM (active); in experiment [14] it was 79.9 µM (active); in experiment [19] it was 38.9 µM (active).
